Ten molecules from PubChem BioAssay AID434989 (The Scripps Research Institute Molecular Screening Center, 2010) can be followed below.

As a reminder, the inhibition is the relative decrease from the control value, in per cent.

The campaign covered roughly 330,000 compounds. About 1,400 (0.42%) were called active.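 The calls were made as follows: active = inhibition above its plate's threshold, mean inhibition of all tested compounds on the plate plus 3 SD (cut at about 37% in these data); inactive = the rest.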 Shown is part of a subset that was picked to be rich in actives.

The target of this assay is Orexin/Hypocretin receptor type 1 (Homo sapiens) (UniProt O43613). Briefly: OX1R (HCRTR1) antagonists, primary screen, fluorescence, CHO/OX1R cells, Fluo-8 calcium, orexin A (AID 434989).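 Also: 0% = orexin A challenge wells and 100% = SB-334867-A antagonist wells.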 As to conditions: Fluo-8 calcium fluorescence, at 5 µM, stronger effect = higher value.
Sequence of Orexin/Hypocretin receptor type 1 (Homo sapiens) (O43613 whole entry, looked up): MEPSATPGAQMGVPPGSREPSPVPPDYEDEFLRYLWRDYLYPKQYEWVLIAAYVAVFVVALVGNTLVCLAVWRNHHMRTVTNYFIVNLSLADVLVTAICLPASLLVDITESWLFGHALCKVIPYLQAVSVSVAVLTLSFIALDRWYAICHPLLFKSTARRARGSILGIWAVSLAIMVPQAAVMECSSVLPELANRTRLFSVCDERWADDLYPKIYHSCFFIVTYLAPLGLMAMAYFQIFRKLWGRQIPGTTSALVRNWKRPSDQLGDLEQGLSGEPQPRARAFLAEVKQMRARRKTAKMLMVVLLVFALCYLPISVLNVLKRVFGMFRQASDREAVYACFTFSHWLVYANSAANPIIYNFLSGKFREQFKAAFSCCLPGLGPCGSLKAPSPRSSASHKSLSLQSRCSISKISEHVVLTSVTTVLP
For `Nc1ccc([N+](=O)[O-])cc1`, the inhibition was -2.36% (inactive).

Turning to `Cc1ccc(Cn2nnnc2CN2CCC(n3nnc4ccccc43)CC2)cc1`, the inhibition is -21.8% (inactive).

Regarding `CC(C(=O)Nc1ccc(Cl)cc1Cl)N1CC=C(c2ccccc2)CC1` (stereo not given), the inhibition is 50% (active).

As for `O=C1C2(Cl)C3(Cl)C4(Cl)C(Cl)(Cl)C5(Cl)C3(Cl)C1(Cl)C5(Cl)C24Cl` (stereo not given), the inhibition was 72.3% (active).

With `Cc1ccc(C(C)C)c(OCC(=O)N2CCN(CC(=O)N3CCOCC3)CC2)c1`, the inhibition was 4.64% (inactive).

Regarding `O=C(N/N=C/c1c(O)n(C2CC2)c(=S)[nH]c1=O)c1ccccc1`, the inhibition was -22.4% (inactive).

Turning to `CN1CCN(C(=S)SCC(=O)Nc2ccc(Cl)cc2C(=O)c2ccccc2)CC1`, the inhibition was -28.1% (inactive).

Turning to `Cc1ccc(CN2CCCC(C(=O)c3ccc4c(c3)OCO4)C2)cc1C` (stereo not given), the inhibition is -21.1% (inactive).

`CC1=C(C(=O)Nc2ccccc2)SCCO1`: the inhibition is -6.61% (inactive).

Consider `COc1cc2nc(N3CCN(C(=O)[C@@H]4CCCO4)CC3)nc(N)c2cc1OC`, for which the inhibition is 2.61% (inactive).
